Compound activity deposited in PubChem by National Center for Advancing Translational Sciences (NCATS).
Hits are enriched below; roughly 11% of the tested compounds scored in any of these assays.
G9a block = blocks human histone lysine methyltransferase G9a; Q96KQ7; actives 8.8% (n = 350,000); Potency, µM (titrated, usually from 102 µM), for inactives: at the top dose activity, negative = inhibition, usual class: inhibitors; G9a H3K9 monomethylation, AlphaScreen, 2 h; also: potency is read from the fitted curve at half-maximal effect; nearly all actives have a fitted effect of over 75% in size
Target sequence (Q96KQ7 913-1193 limits assumed): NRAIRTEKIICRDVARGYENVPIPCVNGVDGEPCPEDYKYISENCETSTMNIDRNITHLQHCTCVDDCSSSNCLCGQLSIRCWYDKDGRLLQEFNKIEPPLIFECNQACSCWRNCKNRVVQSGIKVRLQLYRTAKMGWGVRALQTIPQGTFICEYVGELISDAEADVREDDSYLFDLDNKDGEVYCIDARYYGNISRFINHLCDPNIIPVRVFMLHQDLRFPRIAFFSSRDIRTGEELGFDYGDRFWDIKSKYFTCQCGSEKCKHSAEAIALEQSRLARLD
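Signal arises when biotinylated H3K9 peptide, once monomethylated, bridges streptavidin donor and antibody-captured acceptor beads. Enzyme at 20 nM was preincubated 15 min with test compounds; peptide 500 nM and SAM 20 uM then reacted for 2 h.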
Sfp inh = inhibitors of Bacillus subtilis Sfp phosphopantetheinyl transferase | Q9F4F7 | Biochemical Sfp PPTase activity, qHTS | Potency, µM, for the others: largest response in the series, negative = inhibition, hits mostly inhibitors | actives 3.5% (n = 310,000);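 also: the enzyme is Sfp with the accession as filed and its product quenches rhodamine fluorescence; potency is read from the fitted curve at half-maximal effect; 0% = enzyme reaction without inhibitor and -100% = no enzyme wells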
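Sfp 15 nM + cpd, 15 min RT; start w/ rhodamine-CoA 5 uM, BHQ-2-YbbR 12.5 uM (final); 50 mM Hepes pH 7.6, 10 mM MgCl2, 0.01% NP-40, 0.01% BSA; read 525/598 nm at 0 and 30 min.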
Tau FP inhib = inhibitors of human tau fibril formation | K18 P301L tau heparin fibrillization, Alexa594 FP, 6 h | Potency, µM (titrated, usually from 57.7 µM), without a hit: at the highest dose activity, negative = inhibition, usual class: inhibitors | actives 0.39% (n = 280,000); also: potency is read from the fitted curve at half-maximal effect; nearly all actives have a fitted effect of over 55% in size
Target sequence (P10636 561-689 P618L limits assumed): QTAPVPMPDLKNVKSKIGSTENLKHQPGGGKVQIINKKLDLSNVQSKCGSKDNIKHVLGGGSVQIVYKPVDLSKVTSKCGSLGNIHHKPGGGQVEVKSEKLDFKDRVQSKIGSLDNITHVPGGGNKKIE
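Human tau K18 […] P301L fragment, 15 uM unlabeled plus 0.24 uM Alexa 594-labeled tau (final), with compound and 20 uM heparin in 100 mM sodium acetate pH 7; 6 hr at 37 C, then Alexa 594 FP read.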
FBPA coupling cs = counter-screen for Giardia aldolase inhibitors: coupling enzyme system. AID 2472. activity change, negative = inhibition, % at 58.2 µM, hits read low. actives 0.67% (n = 290,000). coupling enzyme system counterscreen, AmpLite Red fluorescence; in the data active = activity change below about -30%
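Activity here indicates interference with the coupling reaction, not aldolase inhibition. Compounds at 57.5 uM final met coupling enzymes for 10 min at RT; substrate and AmpLite Red detection followed, with a 525/598 nm fluorescence read after 20 min.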
Tau ThT inhib = blocks human tau fibril formation measured by thioflavin T; recombinant tau K18 P301L, heparin-induced fibrillization, ThT fluorescence; actives 2.1% (n = 270,000); Potency, µM (doses to about 57.4 µM), without a hit: top-dose activity, negative = inhibition, hits mostly inhibitors; also: potency is read from the fitted curve at half-maximal effect; nearly all actives have a fitted effect of over 55% in size
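Fibril formation assay: tau K18 P301L at 15 uM with trace Alexa 594 label, heparin inducer 20 uM, pH 7 sodium acetate buffer, 37 C for 6 hr; endpoint ThT signal.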
Tau fluor cs = counter-screen for tau fibril formation inhibitors. Potency, µM (top dose mostly 57.7 µM), for the others: at the top dose activity change, negative = decrease. actives 0.93% (n = 280,000). tau K18 P301L Alexa594 fluorescence, heparin fibrillization. AID 1463; also: potency is read from the fitted curve at half-maximal effect; nearly all actives have a fitted effect of over 55% in size
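Human tau K18 P301L (15 uM unlabeled, 0.24 uM Alexa 594-labeled) in 100 mM sodium acetate pH 7 with 20 uM heparin, 6 hr at 37 C. ThT 30 uM added, 1 hr ambient; Alexa 594 FP and total fluorescence read at 555/632 nm.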
* marks the source's active call; other numbers are inactive results; ? = inconclusive; . = not tested or not shown; ! = not confirmed by another sample; [ ] = remark or other dose. Unless noted, calls follow the shape of the dose curve; as a rule, active = well fitted curve in the direction sought with a large enough effect; inconclusive = small, poorly fitted or top-dose-only effect, or another doubt; inactive = no such curve, though single readings can be large; an effect the other way counts as inactive or inconclusive. Unless noted, % is scaled to controls: 0 for no effect and ±100 for the full control effect.

SMILES	G9a block	Sfp inh	Tau FP inhib	FBPA coupling cs	Tau ThT inhib	Tau fluor cs
COCCNC(=S)Nc1ccc2nc(N3CCOCC3)cc(C)c2c1	-1%	9%	.	1	.	.
CCc1ccc(NC(=O)CN2C(=O)c3cccc4cccc2c34)cc1	3%[59 µM]	.	-11%	.	6%	-18%
CN(Cc1ccccc1)C(=O)C1CCC(CNS(=O)(=O)c2ccc3c(c2)CCCC(=O)N3)CC1 (centres undefined)	6%[59 µM]	.	-2%	.	-13%	-17%
O=C(CCc1c[nH]c2ccccc12)NCCc1ccc(Cl)cc1	-24%	-2%	.	0	.	.
CCCS(=O)(=O)c1c(S(=O)(=O)CCC)c2ccc(C(C)=O)cn2c1C(=O)OC	35µM*	4%	1%	-3	-4%	7%
COc1ccccc1NC(=O)Cn1c(=O)n(-c2cccc(C)c2)c(=O)c2c1c1cc(C)ccc1n2C	5%[59 µM]	.	-1%	.	-14%	-11%
O=C(Nc1ccc(F)cc1)c1cccn1-c1nnc(N2CCCCC2)s1	-13%[59 µM]	.	-5%	.	-2%	-16%
CC(C)(C)c1ccc(C(=O)O)c(C(=O)c2ccccc2)c1	7%	4%	-1%	8	-8%	-9%
Cc1ccc(N(CCC#N)C(=O)COC(=O)c2cc(C)no2)cc1	22µM*	.	.	.	.	.
COCc1cc(C)nc(SCC(=O)Nc2ccc3c(c2)n(C)c(=O)n3C)c1C#N	.	5%	.	0	.	.
COc1ccc(C2C3C=CCCC3(C)C(=O)N2Cc2ccccc2)cc1Cl (centres undefined)	.	?	.	5	.	.
COc1ccc(-c2nnc(SCC(=O)NC(=O)NCc3ccccc3)o2)cc1	45µM*	?	-6%	2	-9%	-12%
Cc1cccc(NC(=S)N2CCn3cccc3C2c2cccnc2)c1 (centres undefined)	50µM*	1%	-3%	0	-11%	-11%
Cc1c(Cl)ccc2c1NC(=O)[C@]21N[C@@H](CCC(N)=O)[C@H]2C(=O)N(c3ccc(F)cc3)C(=O)[C@H]21	14µM*	-10%	-4%	1	?	-16%
COc1ccc(CN2CCNC(=O)C2CC(=O)N(C)CC2CCOCC2)cc1C (centres undefined)	79µM*	14%	.	2	.	.
CN(C)C1=NCCN1CCc1ccccc1	22%[2.33 µM]	.	.	.	.	.
Cc1ccc(OCCSc2nc3ccccc3n2CC(=O)O)c(C(C)C)c1	2%	14%	.	17	.	.
Cc1cc(C)c2cc(C#N)c(N3CCCC3)nc2c1	-37%[12.7 µM]	45µM*	-3%	1	-10%	-4%
CC(=O)c1ccc(NC(=O)c2noc3c2CCC3)cc1	40µM*	-5%	-4%	-2	?	1%
Cc1ncc(CO)c(/C=N/NC(=O)c2cc(O)c(O)c(O)c2)c1O	?	20µM*	-16%	-14	?	?
O=c1[nH]cnc2c1c(-c1ccccc1)cn2-c1ccc(Br)cc1	5%[59 µM]	-4%	?	2	-5%	?
CCCN(CCC)C(=O)c1ccc2c(=O)n(Cc3ccco3)c(=S)[nH]c2c1	?	13µM*	0%	0	-15%	-3%
CC(/C=N/NC(=S)Nc1cccc(S(=O)(=O)N(C)C)c1)c1ccccc1 (centres undefined)	8.9µM*	89µM*	-2%	1	-12%	-12%
CCNC(=S)N=Nc1c(O)n(Cc2ccc(Cl)cc2)c2ccccc12	?	?	4%	1	?	?
COc1ccc(-c2noc(CSc3nc(-c4ccccc4)cc(=O)[nH]3)n2)cc1	40µM*	?	-6%	-1	-1%	-11%
SMILES	G9a block	Sfp inh	Tau FP inhib	FBPA coupling cs	Tau ThT inhib	Tau fluor cs
CC1CCc2c(sc(/N=C/c3ccco3)c2C(N)=O)C1 (centres undefined)	?	-23%	?	0	?	-18%
Cc1ccc2c(c1)c1nnc(SCC(=O)Nc3ccc(N(C)C)cc3)nc1n2CC(=O)O	25µM*	79µM*	.	-6	.	.
CCCC(=O)c1c[nH]c(C(=O)N2CCOCC2)c1	24%	23%	1%	2	6%	4%
COC(=O)c1sc2nc3c(cc2c1N)C(=O)CC(C)(C)C3	?	18%	4%	2	-1%	7%
COc1ccccc1N1CCN(C2CC(=O)N(c3cccc(Br)c3)C2=O)CC1 (centres undefined)	.	-12%	.	0	.	.
CC[N+]1(C)CCC(=C2c3ccccc3CC(=O)c3sccc32)CC1 (centres undefined)	.	1%	-3%	-4	-5%	2%
Cc1ccc(NC(=O)[C@@H]2CCCN2C(=O)[C@@H]2Cc3ccccc3CN2)c(C)c1	50µM*	13%	.	1	.	.
COc1ccc(/C=C2\Sc3ccc(C(=O)N4CCOCC4)cc3N(C)C2=O)cc1	-23%	4%	.	-1	.	.
Cc1ccc(C(=O)NCCC(=O)N2CCC3(CC2)NCCc2[nH]cnc23)cc1C	.	0%	.	1	.	.
Cn1c(=O)c2[nH]c(N=Nc3ccc(N)cc3N)nc2n(C)c1=O	.	?	-9%	-8	14µM*	?
COC(=O)/C=C1\OC(c2ccccc2)=CC1=O	4µM*	20µM*	-10%	3	25µM*	-1%
COc1ccc(CNc2oc(-c3ccccc3)nc2C#N)cc1	40µM*	-12%	6%	3	-12%	?
Cc1cccc(N2CCN(c3ccc4cc(S(=O)(=O)N5CCCCC5)ccc4n3)CC2C)c1 (centres undefined)	25µM*	4%	.	-5	.	.
COc1ccc(NC(=O)c2cccc(C(=O)Nc3ccc(OC)cc3)n2)cc1	71µM*	?	-14%	3	0%	-5%
C=CCn1c(SCc2csc(-c3ccc(Cl)cc3)n2)nnc1-c1ccccc1OC	71µM*	-15%	3%	2	?	-12%
CCn1c(-c2ccccn2)nc2cc(S(=O)(=O)N(C)C)ccc21	50µM*	3%	.	1	.	.
CC(C)(C)C(=O)NC(=S)Nc1sc2c(c1C#N)CCCCC2	?	45µM*	-11%	2	?	-19%
Cc1ccc(NC2=C/C(=N/S(=O)(=O)c3cccs3)c3ccccc3C2=O)cc1	2.8µM*	-1%	-1%	-42*	?	8.9µM*[quencher]
COc1ccc(C2=NN(C(=O)c3cccs3)C(c3ccc(OC)cc3)C2)cc1 (centres undefined)	4%	?	3%	-2	-7%	-22%
COCCNC(=S)N(CCc1c(C)[nH]c2ccc(C)cc12)Cc1ccco1	45µM*	10%	21%	-3	?	?
N#CC1=C(N)NC(SCc2ccc(F)cc2)=C(C#N)C12CCCCC2	7%[12.7 µM]	-1%	?	1	-8%	18µM*[quencher]
O=C(OCc1ccccc1)c1ccc2c(c1)-c1ccccc1C2=O	5µM*	3%	7%	2	?	?
